High-throughput results as filed in PubChem BioAssay.
KCNQ2 pot = potentiators of rat KCNQ2 potassium channel; Potassium voltage-gated channel subfamily KQT member 2 (Rattus norvegicus), O88943; CHO-K1 KCNQ2, FluxOR thallium flux fluorescence; hits give high values; AID 2239, 2010; B-score at 10 µM; actives 0.54% (n = 310,000);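 active means fluorescence ratio B-score at least 3 SD of library B-scores, with initial fluorescence B-score within 3 of them, cut at about 5.3 in these data; same plate scores as AID 2156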;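 further: B-score of peak minus minimum over baseline fluorescence ratio after K+ and Tl+ stimulus; positive B-score means potentiation of KCNQ2 with more thallium influx and brighter signal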
Target sequence (O88943 whole entry, looked up): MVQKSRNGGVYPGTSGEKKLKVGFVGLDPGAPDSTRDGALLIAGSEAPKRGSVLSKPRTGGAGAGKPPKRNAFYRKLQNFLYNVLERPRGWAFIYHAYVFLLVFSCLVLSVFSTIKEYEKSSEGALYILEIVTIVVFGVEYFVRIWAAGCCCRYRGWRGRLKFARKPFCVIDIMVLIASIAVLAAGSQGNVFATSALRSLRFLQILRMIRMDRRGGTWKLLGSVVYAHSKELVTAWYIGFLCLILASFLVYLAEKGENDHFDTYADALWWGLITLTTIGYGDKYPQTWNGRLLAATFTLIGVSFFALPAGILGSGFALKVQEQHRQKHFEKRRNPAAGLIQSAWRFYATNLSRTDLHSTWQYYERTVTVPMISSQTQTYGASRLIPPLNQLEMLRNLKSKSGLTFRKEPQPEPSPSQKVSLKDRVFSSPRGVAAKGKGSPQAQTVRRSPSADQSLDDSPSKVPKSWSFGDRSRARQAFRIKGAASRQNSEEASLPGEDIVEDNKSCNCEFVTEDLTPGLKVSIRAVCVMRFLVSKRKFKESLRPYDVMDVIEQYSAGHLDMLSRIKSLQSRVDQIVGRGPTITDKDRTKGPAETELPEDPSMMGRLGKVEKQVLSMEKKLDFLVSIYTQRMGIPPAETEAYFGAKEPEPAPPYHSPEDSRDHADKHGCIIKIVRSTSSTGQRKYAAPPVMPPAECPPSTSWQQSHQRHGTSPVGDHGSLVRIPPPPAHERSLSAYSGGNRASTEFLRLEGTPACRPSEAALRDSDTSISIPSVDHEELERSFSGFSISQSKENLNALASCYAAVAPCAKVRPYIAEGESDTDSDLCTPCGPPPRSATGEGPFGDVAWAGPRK
KCNQ2 block = rat KCNQ2 potassium channel inhibitors, primary screen, cell-based, CHO-K1, FluxOR thallium flux, B-score | Potassium voltage-gated channel subfamily KQT member 2 (Rattus norvegicus), O88943 | AID 2156, 2009 | actives 1.1% (n = 310,000) | B-score at 10 µM | 20 min; hits give low values;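 active means fluorescence ratio B-score at most minus 3 library SDs, with starting brightness B-score within 2 library SDs, cut at about -5.5 in these data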
Of the large screens only hits and unclear results are named; the others gave an inactive call. Only some compounds are listed: those with a hit (about 1.6% of all), similar ones and a draw of the others.

COc1ccc(S(=O)(=O)NCC2CCCO2)cc1NC(=O)c1ccc(Cl)cc1 (stereo not drawn)	none
CCOC(=O)CSc1ncc(OC)c(Sc2ccc(Cl)cc2)n1	none (no result: KCNQ2 pot)
Cc1cc(C)n(S(=O)(=O)c2ccccc2[N+](=O)[O-])n1	none (no result: KCNQ2 pot)
Cc1cccc(CC(=O)NC2CCN(C)CC2)c1	none (no result: KCNQ2 pot)
CC1CC(C)CN(CC(=O)N2CCOCC2)C1 (stereo not drawn)	none
COC(=O)C1(C)NC(c2ccccc2C)C2C(=O)N(c3ccccc3)C(=O)C21 (stereo not drawn)	none
CCCC(=O)Nc1ccc(-c2nc3ncccc3o2)cc1	none
COc1ccccc1N(Cc1ccccc1)S(=O)(=O)c1cccc(C(=O)Nc2ccccn2)c1	none (no result: KCNQ2 pot)
Cc1ccc(-c2ccc(/C=N/O)o2)cc1[N+](=O)[O-]	none
CCN(CC)CCNC(=O)c1ccc(NC(=O)c2cn(-c3ccc(F)cc3)nc2-c2cccc(OC)c2)cc1	none (no result: KCNQ2 pot)
Cc1cccc(Oc2c(C=O)c3ccccc3n2C)c1	KCNQ2 block -6.5
Cc1onc(-c2ccccc2)c1C(=O)N1CCN(S(=O)(=O)c2ccc(OC(F)(F)F)cc2)CC1	none (no result: KCNQ2 pot)
O=C(COC(=O)CCSc1ccc(Cl)cc1)NCCc1ccccc1	none (no result: KCNQ2 pot)
COc1ccc(CCC(=O)NCc2ccc3c(c2)OCO3)cc1	none
O=C(O)CCN1CC2([N+](=O)[O-])C=CC(=O)C([N+](=O)[O-])(C1)C2CC(=O)c1ccccc1 (stereo not drawn)	none
Cc1ccc2c(c1)N(C(=O)CCC(=O)NCc1cccc(Br)c1)CC(C)O2 (stereo not drawn)	KCNQ2 block -7
Cc1ccc(Cc2nc3ccccc3[nH]2)cc1	none (no result: KCNQ2 pot)
COC(=O)Cc1ccc(N(Cc2ccccc2F)S(=O)(=O)c2ccc(Cl)cc2)cc1	KCNQ2 block -8.2
CC(=O)N1CCN(c2ccccc2NC(=O)COc2cc(C)ccc2C(C)C)CC1	KCNQ2 block -7.8
CCN(CCCNC(=O)CCCN1C(=O)COc2ccc(C)cc21)c1cccc(C)c1	KCNQ2 block -6.3
O=C(Nc1ccccc1C(=O)Nc1ccccc1C(=O)O)c1ccccc1	KCNQ2 block -5.9
CCOC(=O)CC1(NC(=O)c2cc(COc3cccc(OC)c3)on2)CCCCC1	KCNQ2 block -7
COc1c([N+](=O)[O-])c(=O)n(-c2ccccc2)c2ccccc12	none (no result: KCNQ2 pot)
COc1ccc(C(=O)NCc2nnc(SCC(=O)N3CCCc4ccccc43)o2)cc1OC	none
COc1cccc2c1OC1(C)CC2NC(=O)N1c1cccc(C(=O)Nc2ccc3c(c2)OCCO3)c1 (stereo not drawn)	KCNQ2 block -6.72
O=C1CN(C(=O)c2cc([N+](=O)[O-])ccc2Cl)C(c2ccc(F)cc2)c2cc(F)ccc2N1 (stereo not drawn)	none (no result: KCNQ2 pot)
N#CC1CCCc2c1[nH]c1ccc([N+](=O)[O-])cc21 (stereo not drawn)	none
O=C(OCCCCN1C(=O)c2ccccc2C1=O)c1n[nH]c2ccccc12	none (no result: KCNQ2 pot)
COc1ccc(CNc2ncc(-c3ccccc3)n2C)c2ccccc12	KCNQ2 block -5.7
COc1ccc(/C=C2\N=C(c3ccc(C)cc3)OC2=O)cc1	none (no result: KCNQ2 pot)
O=C1C=CC(=O)N1Cc1ccccc1	none (no result: KCNQ2 pot)
OCCC1CN(CC2CCCCC2)CCN1CC1CCCCC1 (stereo not drawn)	KCNQ2 pot 6.77
CCc1cc(SC#N)cc(CC)c1NC(=O)CCl	KCNQ2 pot 5.3
COc1ccc(OC)c(NC(=O)CSc2nnc(N)s2)c1	none (no result: KCNQ2 pot)
Cc1ccc(NC(=S)NCCc2ccccc2)c(C)c1	none (no result: KCNQ2 pot)
CCC(Sc1nc(C)cc(C)n1)C(=O)O (stereo not drawn)	KCNQ2 pot 6.2
COc1cccc(CN(C)C(=O)c2cc(S(=O)(=O)N3CCN(c4ccccc4)CC3)ccc2Cl)c1	KCNQ2 block -5.6
CCNc1nc(NC(C)C)nc(SCCOC(=O)c2ccccc2)n1	none (no result: KCNQ2 pot)
CCC1NC(=S)NC(C)=C1C(=O)c1ccccc1 (stereo not drawn)	none (no result: KCNQ2 pot)
CCn1c(SCC(O)c2ccccc2)nnc1-c1ccccc1 (stereo not drawn)	none
Cc1ccccc1OCC(=O)Nc1cccc(Cl)c1C	none
O=C(CCCCCN1C(=O)[C@@H]2Cc3ccccc3CN2C1=O)Nc1cccc(F)c1	KCNQ2 block -5.8
Cc1ccccc1Cn1ccc(-c2ccc3c(c2)OCO3)n1	KCNQ2 block -6.74
Cc1ccc(NC(=S)/C(=C(\[O-])c2ccc(Cl)s2)[n+]2cccc(CO)c2)cc1C	KCNQ2 block -7.8
COc1cc(C(=O)NCC(=O)NCC2COc3ccccc3O2)cc(OC)c1OC (stereo not drawn)	none
CCCCCCCCCCOC(=O)Cn1c(COc2ccc(Cl)cc2)[n+](C)c2ccccc21	none (no result: KCNQ2 pot)
O=C(c1ccc2c(c1)OCO2)N(Cc1ccco1)C1(C(=O)NC2CCCCC2)CCCCC1	KCNQ2 block -7.3
CCN(CC(=O)NCc1ccc(Cl)cc1)C(=O)CSc1ccc(F)cc1	none (no result: KCNQ2 pot)
CCCCn1c(N)c(N(CCOC)C(=O)COC(=O)COc2c(C)cc(C)cc2C)c(=O)[nH]c1=O	none
COc1ccc(C23CC4CC(CC(C(=O)O)(C4)C2)C3)c(F)c1	none
C[C@H](NC(=O)c1nc[nH]c1C(=O)NC1CCN(C(=O)OC(C)(C)C)CC1)C(=O)OCc1ccccc1	none (no result: KCNQ2 pot)
CC(Oc1ccc(Br)cc1)c1nc2c3ccccc3nc(=S)n2[nH]1 (stereo not drawn)	KCNQ2 pot 5.4
CCCCOC(=O)C[N+](C)(C)CCOC1CC2CCC1(C)C2(C)C (stereo not drawn)	none (no result: KCNQ2 pot)
Cc1cc(C)n(-c2nc(-n3nc(C)cc3C)c3c4c(sc3n2)COC(C)(C)C4)n1	KCNQ2 block -7.97
COc1ccc(C)cc1NCc1cccc(OC)c1OC	none (no result: KCNQ2 pot)
CCc1nc(N2CCCCC2C)c2oc3ccccc3c2n1 (stereo not drawn)	KCNQ2 block -7.5
CN(CC(=O)Nc1ccc(Cl)c(C(F)(F)F)c1)C(=O)C1CSC2(C)CCC(=O)N12 (stereo not drawn)	none
CCC1CN(S(=O)(=O)c2cc(-c3cc(C)no3)ccc2OC)c2cc(C)ccc2O1 (stereo not drawn)	none (no result: KCNQ2 pot)
C/C(CC(=O)Nc1cc(C)ccn1)=N\NC(=O)C(=O)Nc1cccc(C)c1	KCNQ2 pot 5.4
COC(=O)c1ccc(CNC(=O)COC(=O)Cc2ccsc2)cc1	none
COc1ccc(OC)c(CNn2c(-c3cccc(C)c3)nc3ccccc3c2=O)c1	KCNQ2 block -5.7
CCCOc1ccc(/C(O)=C2\C(=O)C(=O)N(c3ccccn3)C2c2ccccc2F)cc1C (stereo not drawn)	none
Nc1c(C(=O)Nc2ccc3c(c2)OCCO3)nnn1Cc1cccc(F)c1	none (no result: KCNQ2 pot)
COc1cccc(/C=C2\CCC(C3CCCC3)C2=O)c1OC (stereo not drawn)	none (no result: KCNQ2 pot)
Cc1ccc(S(=O)(=O)N/N=C/c2ccc(OCC(=O)NC(C)C)cc2)cc1	none (no result: KCNQ2 pot)
O=C(CCn1c(=O)sc2ccccc21)NCc1ccc2c(c1)OCO2	none
CC(=O)Sc1nc(-c2ccccc2)[nH]c1S(=O)(=O)c1ccc(C)cc1	KCNQ2 block -11.2
COc1cc2c(cc1OC)C(c1ccc(-c3cc(Cl)ccc3Cl)o1)=NCC2	none (no result: KCNQ2 pot)
CCOc1cc(CNc2ccccc2)cc(Br)c1OCC(=O)NC(C)(C)C	KCNQ2 block -5.9
Cc1cc2cccc(C)c2nc1SCC(=O)NCC1CCCO1 (stereo not drawn)	none
O=C(Cc1ccccc1)NCCSCc1ccc(Cl)cc1	none
CN1C(=O)Cc2cc(S(=O)(=O)N3CCN(c4cccc(C(F)(F)F)c4)CC3)ccc21	none
NC(=O)C1CCN(CC(=O)Nc2nc(-c3ccccc3)cs2)CC1	none (no result: KCNQ2 pot)
c1ccc(-n2cnnc2SCc2cn3ccsc3n2)cc1	none (no result: KCNQ2 pot)
